# In the library only some 19% were active in any assay of this set; here they are far more common.
# LASV entry inh: Lassa virus entry inhibition | Lassa virus pseudotype entry inhibition, cell reporter | Potency, µM (top dose mostly 37.9 µM), inactives show at the highest dose activity change, negative = inhibition, hits mostly inhibitors | 1.2% of 300,000 active | AID 540256; calls by dose curve; tested in HEK293 cells; also: potency is read from the fitted curve at half-maximal effect; % is scaled to controls: 0 for no effect and ±100 for the full control effect; nearly all actives have a fitted effect of over 50% in size
# Cycloheximide cs: counter-screen for Shiga toxin inhibitors: cycloheximide protein synthesis inhibition | cell reporter, cycloheximide protein synthesis inhibition counterscreen | max response, % | 12% of 300,000 active; in the data active = max response mostly above about 13%, no sharp cut-off; inactive = mostly below about 14%; also: read at 38.3 µM for the half of the compounds with a filed dose; 0% is about no effect
# Pf growth 48h: inhibits P. falciparum growth in the first generation, 48 h. P. falciparum luciferase growth in erythrocytes, 48 h. Potency, µM (titrated, usually from 28.7 µM), inactives show at the highest dose activity change, negative = inhibition, most hits filed as inhibitors. 5.9% of 310,000 active. AID 504832; also: potency is read from the fitted curve at half-maximal effect; % is scaled to controls: 0 for no effect and ±100 for the full control effect
#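 Read-out is firefly luciferase luminescence from an integrated reporter in P. falciparum, so falling signal marks reduced parasite growth. Infected erythrocytes were at 2% hematocrit and 0.1% parasitemia (final) in Albumax-supplemented RPMI 1640.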
# Pf growth 96h: P. falciparum growth inhibition at 96 hour, primary screen for plastid delayed-death inhibitors; 6.9% of 320,000 active; P. falciparum luciferase reporter growth, 96 h; AID 504834; Potency, µM (series often up to 28.7 µM), without a hit: at the top dose activity change, negative = inhibition, hits mostly inhibitors; also: potency is read from the fitted curve at half-maximal effect; % is scaled to controls: 0 for no effect and ±100 for the full control effect
#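 96 h incubation, 37 C, 5% CO2, of luciferase-reporter P. falciparum-infected RBCs (2% hematocrit, 0.05% parasitemia final) with test compounds; endpoint luminescence.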
# Shiga inhibitor: Shiga toxin inhibition; Vero cells, Shiga toxin protein synthesis inhibition reporter; inhibition, % at 38.7 µM; 9.2% of 290,000 active; in the data active = inhibition mostly above about 28%, no sharp cut-off; inactive = mostly below about 43%; also: 0% is about no effect
# Marburg entry inh: Marburg virus entry inhibition; Marburg virus pseudotyped entry inhibition, cell reporter; Potency, µM (top dose mostly 37.8 µM), inactives show top-dose activity change, negative = inhibition, actives largely listed as inhibitors; 1.8% of 300,000 active; calls by dose curve; tested in HEK293 cells; also: potency is read from the fitted curve at half-maximal effect; % is scaled to controls: 0 for no effect and ±100 for the full control effect
# * = called active by the depositor; i = inactive; ? = inconclusive; nt = no result shown; [ ] = remark or other dose. Unless noted, calls follow the shape of the dose curve; as a rule, active = well fitted inhibition curve with a large enough effect; inconclusive = small, poorly fitted or top-dose-only effect, or another doubt; inactive = no such curve, though single readings can be large or run the other way.
SMILES,LASV entry inh,Cycloheximide cs,Pf growth 48h,Pf growth 96h,Shiga inhibitor,Marburg entry inh
O=C(O)c1ccc(CSc2n[nH]c(-c3ccco3)n2)cc1,11.6%,-1.2,7.4%,6.6%,14.6,3.8%
Cc1cc(C(F)F)nn1CC(=O)NCc1ccc(Cl)cc1Cl,-28.4%,6.7,4.3%,-7.5%,-15.0,17.8%
CCOc1cc(C(=O)OCc2cc(=O)n3c(C)csc3n2)cc(OCC)c1OCC,-4.3%[46.1 µM],nt,nt,nt,nt,nt
CN(C)S(=O)(=O)c1cccc(NC(=O)COC(=O)CCSc2ccc(Cl)cc2)c1,10.6%,1.1,19.5%,0.0%,-12.2,7.1%
CC(C)n1ncc2c(C(=O)NCCc3ccc(S(N)(=O)=O)cc3)cc(C3CC3)nc21,?,nt,-7.3%,?,nt,?
Cc1c(C(=O)OCC2CCCO2)[nH]c2c1C(=O)CC(c1ccco1)C2 (centres undefined),?,6.6,?,nt,16.6,?
O=C1CC(c2ccc3c(c2)OCO3)c2cc(O)ccc2O1 (centres undefined),nt,-1.4,nt,nt,i,nt
COC(=O)c1ccccc1NC(=O)c1cc(-c2ccco2)on1,22.5%[46.1 µM],-0.9,15.5%,19.2%,-3.9,-1.2%[46.1 µM]
O=C(NCC(c1cccs1)N1CCOCC1)c1cn(-c2ccccc2)nc1-c1ccc(F)cc1 (centres undefined),-24.2%,nt,?,?,nt,?
O=c1c2ccccc2c(C=Nc2cccc(S(=O)(=O)NC3=NCCCCC3)c2)c(O)n1Cc1ccccc1,nt,-0.3,1.65µM*,?,-6.3,nt
Cc1ccc(-c2nc(NC(=O)c3nn(C)cc3[N+](=O)[O-])sc2C)cc1C,3.98µM*,-3.8,-6.6%,nt,-8.7,?
CCc1cc(=O)[nH]c(SC/C=C/c2ccccc2)n1,nt,-5.0,23.4%,25.9%,-3.1,nt
COc1ccccc1CNC(=O)C1CC(c2ccc([N+](=O)[O-])cc2)=NO1 (centres undefined),nt,20.3,?,?,57.5,nt
Cc1ccccc1OCCn1cc(/C(N)=N/O)c2ccccc21,15.1%,6.5,nt,9.28µM*,2.0,?
O=C(NCCCn1ccnc1)Nc1ccc2c(c1)OCO2,7.9%[46.1 µM],38.7*,58.0%,47.9%,75.8*,14.3%[46.1 µM]
Oc1c(-c2cc(-c3ccco3)[nH]n2)ccc2ccccc12,-27.8%,47.9*,-11.1%,10.2%,148.7*,?
O=S1(=O)N=C(Nc2nncs2)c2ccccc21,-5.6%,5.6,nt,-37.7%,2.1,21.1%
CCOC(=O)Cn1c(-c2cccnc2Cl)nc2cc(Cl)c(Cl)cc21,-10.4%,-3.3,30.2%,42.3%,-1.8,11.2%
O=C(OCC(=O)N1CCc2ccccc21)c1ccncc1,nt,nt,-15.6%,-27.0%,nt,nt
COc1ccccc1NC(=O)CSc1nc2n[nH]c(C)c2c(=N)n1-c1ccccc1Cl,?,1.1,5.86µM*,5.5%,12.2,14.6µM*
COc1ccccc1OCc1nc(C#N)c(N2CCCC2)o1,-21.9%,27.0*,7.2%,-1.9%,48.9*,23.5%[46.1 µM]
COc1ccc2c(c1)CC/C(=C\Nc1ccc3c(c1)OCO3)C2=O,?,77.1*,3.6%,nt,38.2,?
Cc1cc(C(=O)NNC(=O)c2ccc(Cl)cc2)c2ccccc2n1,nt,nt,11.9%,24.2%,nt,nt
Cc1onc(-c2ccccc2)c1CNC(=O)Nc1ccc(F)cc1F,nt,10.2,?,?,-10.9,nt
Nc1ccccc1C(=O)NNc1c2ccccc2nc2ccccc12,nt,18.6*,?,?,111.0*,nt
O=C(NC12CC3CC(CC(C3)C1)C2)N(Cc1ccccc1)Cc1ccncc1,nt,-1.5,?,-24.8%,-10.1,nt
COc1cc(C(C)=O)ccc1OCc1cc(C(=O)N(C)CCC2CCCCO2)no1 (centres undefined),nt,52.9*,-5.9%,-11.2%,100.6*,nt
Cc1ccc(Cl)cc1N1CCN(C(=O)C2CCN(S(=O)(=O)c3cccnc3)CC2)CC1,?,-4.1,nt,?,-6.0,?
COc1ccc(CN2C=C3C(=O)C(C)(OC(=O)CCc4ccccc4)C(=O)C=C3C=C2c2ccc(C#N)cc2)cc1 (centres undefined),nt,6.1,9.28µM*,?,59.6,nt
O=C(Cc1c(Cl)cccc1Cl)OCc1ccccn1,-9.7%,24.8*,?,?,59.3*,4.8%[46.1 µM]

# From PubChem BioAssay
